Results from PubChem BioAssay (Tox21).
“And” between values parts separate entries of the source, which are not always exact repeats. Identical values can stand only once. Results filed as inconclusive are left out. A call without a number means that no potency is given here. A structure can be active in one record and inactive in another. The source made the active and inactive calls. Unless noted, the call rests on the fitted dose curve.

How the values were obtained:
[1] = Nuclear factor erythroid 2-related factor 2/antioxidant responsive element (Nrf2/ARE) small molecule agonists: qHTS cell viability counter screen in human keratinocytes (AID 1919968; active means well fitted curve in the direction sought with a large enough effect in the repeat runs; an effect the other way counts as inactive or inconclusive; further: nearly all actives have a fitted effect of over 55% in size; further: potency means the concentration at half of the fitted maximal effect)
Outline: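 HaCaT ARE reporter line, 1,500 cells/well; 5 h settle, 37 C/5% CO2; cpd in DMSO pinned; 23 h exposure; CellTiter-Fluor, 1 h; fluorescence.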

[2] = Nuclear factor erythroid 2-related factor 2/antioxidant responsive element (Nrf2/ARE) small molecule agonists: luciferase reporter gene qHTS assay in human keratinocytes (AID 1919969); further: nearly all actives have a fitted effect of over 35% in size; further: potency means the concentration at half of the fitted maximal effect
[3] = biological target: Gonadotropin-releasing hormone receptor (Homo sapiens) (UniProt P30968); assay: Human gonadotropin-releasing hormone receptor (GnRHR) small molecule agonists, calcium flux assay in GnRHR-HEK293 cells (AID 1920063); further: nearly all actives have a fitted effect of over 35% in size; further: potency means the concentration at half of the fitted maximal effect
Outline: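 GnRHR-HEK293, 1500 cells/well, 18 h 37 C/5% CO2; Ca dye 1 h 37 C; cpd pinned (DMSO), agonist mode; kinetic FL 480/540, 3 min, 1 s reads; 15 conc, n=3.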

[4] = biological target: KiSS-1 receptor (Homo sapiens) (UniProt Q969F8); assay: Human kisspeptin (KISS1R) small molecule agonists, calcium flux assay in KISS1R-HEK293 cells (AID 1920064; active means well fitted curve in the direction sought with a large enough effect in the repeat runs; an effect the other way counts as inactive or inconclusive)
Outline: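 Stable human KISS1R HEK293 line; 18 h plating, 37 C/5% CO2; calcium dye 1 h 37 C; compound pin transfer; kinetic fluorescence Ex/Em 480/540, 3 min.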

[5] = G protein-coupled receptor (GPCR) small molecule agonists, calcium flux assay: HEK293 wild type cell line counter screen (AID 1920065)
Outline: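 Kinetic fluorescence at Ex/Em 480/540, recorded every second over 3 min, served as the read-out after compound addition. Each compound was tested at 15 concentrations in triplicate on cells pre-loaded with calcium dye for 1 h.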

[6] = p53 small molecule agonists, cell-based qHTS assay with human liver microsomes: qHTS cell viability counter screen (AID 1963579); further: nearly all actives have a fitted effect of over 45% in size; further: potency means the concentration at half of the fitted maximal effect
Outline: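 Metabolic activation used human liver microsomes and NADPH, both 0.5 mg/mL final, over 16 hours at 37 C on p53RE-bla cells (4,000/well). Cytotoxicity measured by CellTiter-Glo luminescence, 30 min at room temperature.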

[7] = p53 small molecule agonists, cell-based qHTS assay with rat liver microsomes: qHTS cell viability counter screen (AID 1963580); further: nearly all actives have a fitted effect of over 45% in size; further: potency means the concentration at half of the fitted maximal effect
Outline: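 In HCT-116 cells carrying a p53 response element-bla reporter, compounds were metabolically activated in situ by rat liver microsomes with NADPH over 16 h. Cell ATP content then served as the cytotoxicity measure.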

[8] = p53 small molecule agonists, cell-based qHTS assay: qHTS cell viability counter screen (AID 1963581); further: nearly all actives have a fitted effect of over 45% in size; further: potency means the concentration at half of the fitted maximal effect
Outline: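 HCT-116 p53RE-bla cells, 4,000/well, plated 5 h before compound pin transfer; 16 h at 37 C; bla substrate 2 h RT; then CellTiter-Glo, 30 min RT, luminescence.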

[9] = biological target: 5-hydroxytryptamine receptor 2A (Homo sapiens) (UniProt P28223); assay: 5-hydroxytryptamine receptor 2A (HTR2A) small molecule antagonists, cell-based qHTS assay (AID 1963586); further: nearly all actives have a fitted effect of over 45% in size
Outline: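 Antagonist-mode intracellular calcium assay: DOI (4 nM) added after 5 min compound pre-incubation at room temperature to dye-loaded HTR2A-CHO cells. Fluorescence followed for 3 min, sampled every second.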

[10] = biological target: 5-hydroxytryptamine receptor 2A (Homo sapiens) (UniProt P28223); assay: 5-hydroxytryptamine receptor 2A (HTR2A) small molecule agonists, cell-based qHTS assay (AID 1963587); further: nearly all actives have a fitted effect of over 30% in size; further: potency means the concentration at half of the fitted maximal effect
Outline: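 HTR2A-CHO cells, plated 18 h at 37 C/5% CO2, dye-loaded 1 h at 37 C; compounds in DMSO added by pin tool (agonist mode). Intracellular calcium flux read as kinetic fluorescence on FDSS over 2 min at 1 s intervals.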

[11] = biological target: Muscarinic acetylcholine receptor M1 (Homo sapiens) (UniProt P11229); assay: Cholinergic receptor muscarinic 1 (CHRM1) small molecule antagonists, cell-based qHTS assay (AID 1963588); further: nearly all actives have a fitted effect of over 40% in size; further: potency means the concentration at half of the fitted maximal effect
Outline: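 CHRM1-CHO calcium-flux assay, antagonist mode. Cells were seeded 18 h, dye-loaded 1 h at 37 C and given compound for 5 min at RT, then acetylcholine was added at 50nM. FDSS fluorescence was read 3 min; 15 concentrations, three runs.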

[12] = biological target: Muscarinic acetylcholine receptor M1 (Homo sapiens) (UniProt P11229); assay: Cholinergic receptor muscarinic 1 (CHRM1) small molecule agonists, cell-based qHTS assay (AID 1963589); further: nearly all actives have a fitted effect of over 35% in size; further: potency means the concentration at half of the fitted maximal effect
Outline: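 Human M1 in stable CHO line; 18 h plating, 1 h dye load 37 C; cpd added (agonist mode); Ca2+ fluorescence kinetic read, 1 s intervals; 15 conc, 3 runs.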

[13] = cAMP Responsive Elements (CRE) small molecule agonists, cell-based qHTS assay (AID 1963590)
Outline: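 HEK 293T CRE-bla, 2,000 cells/well, 18 h preincubation 37 C/5% CO2; cpds (DMSO) pinned, 3 h; LiveBLAzer B/G FRET substrate, 2 h RT.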

[14] = biological target: Beta-2 adrenergic receptor (Homo sapiens) (UniProt P07550); assay: Adrenergic beta2 receptor (ADRB2) small molecule antagonists, cell-based qHTS assay (AID 1963592); further: series mostly up to about 92 µM; nearly all actives have a fitted effect of over 50% in size
Outline: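 Cells (CHO, stable ADRB2 overexpression) incubated 18-20hr at 37C; compounds added from DMSO; agonist mix (1nM isoproterenol, 100uM IBMX, 25uM Ro-20-1724) added; 0.5hr RT; d2-cAMP and anti-cAMP-cryptate added; 1hr RT; 665/615 nm read.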

[15] = biological target: Beta-2 adrenergic receptor (Homo sapiens) (UniProt P07550); assay: Adrenergic beta2 receptor (ADRB2) small molecule agonists, cell-based qHTS assay (AID 1963593); further: potency means the concentration at half of the fitted maximal effect;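 on activation: CHO cells stably overexpressing human ADRB2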
Outline: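 CHO cells stably over-expressing ADRB2 were plated overnight at 37C, then dosed with compounds plus a stimulation mix containing 100uM IBMX and 25uM Ro-20-1724 for 0.5hr at room temperature. cAMP was measured by HTRF competition, 1hr.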

[16] = biological target: D(2) dopamine receptor (Homo sapiens) (UniProt P14416); assay: Dopamine D2 receptor (DRD2) small molecule agonists, cell-based qHTS assay (AID 1963594); further: nearly all actives have a fitted effect of over 35% in size
Outline: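 HEK293 cells stably expressing DRD2 were cultured 24 h at 37 C, then given Ro20-1724 (0.1 mM final) and compounds for 10 min at room temperature. NKH477 (200nM) was then added for 30 min. cAMP was read by HTRF.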

[17] = biological target: D(2) dopamine receptor (Homo sapiens) (UniProt P14416); assay: Dopamine D2 receptor (DRD2) small molecule antagonists, cell-based qHTS assay (AID 1963595; active means well fitted inhibition curve with a large enough effect in the signal ratio in the repeat runs, with a control signal flat; the % refers to the signal ratio; further: potency means the concentration at half of the fitted maximal effect)
Outline: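 DRD2-HEK293; 0.1 mM Ro20-1724; cpd 10 min RT; NKH477 200 nM + quinpirole 12 nM, 30 min RT; HTRF cAMP (cAMP-d2/anti-cAMP cryptate), 665/620 nm ratio after 1 h.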

[18] = p53 small molecule agonists, cell-based qHTS assay (AID 1963582; active means well fitted activation curve with a large enough effect in the signal ratio in the repeat runs, not every such curve was filed as active; the % refers to the signal ratio)
Outline: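 Reporter line: p53RE-bla. Pre-incubation 5 h, 37 C, 5% CO2; compound (DMSO, pin tool) 16 h, 37 C; B/G FRET substrate 2 h RT; fluorescence intensity read.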

[19] = cAMP Responsive Elements (CRE) small molecule antagonists, cell-based qHTS assay (AID 1963591; active means well fitted inhibition curve with a large enough effect in the signal ratio in the repeat runs, not every such curve was filed as active; the % refers to the signal ratio)
Outline: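 Beta-lactamase reporter read by FRET substrate (LiveBLAzer B/G) after 2 h at room temperature. CRE-bla HEK293T cells had received compound plus 0.25 uM (final) NKH477 for 3 h at 37 °C.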

Sequence of 5-hydroxytryptamine receptor 2A (Homo sapiens) (P28223 whole entry, looked up): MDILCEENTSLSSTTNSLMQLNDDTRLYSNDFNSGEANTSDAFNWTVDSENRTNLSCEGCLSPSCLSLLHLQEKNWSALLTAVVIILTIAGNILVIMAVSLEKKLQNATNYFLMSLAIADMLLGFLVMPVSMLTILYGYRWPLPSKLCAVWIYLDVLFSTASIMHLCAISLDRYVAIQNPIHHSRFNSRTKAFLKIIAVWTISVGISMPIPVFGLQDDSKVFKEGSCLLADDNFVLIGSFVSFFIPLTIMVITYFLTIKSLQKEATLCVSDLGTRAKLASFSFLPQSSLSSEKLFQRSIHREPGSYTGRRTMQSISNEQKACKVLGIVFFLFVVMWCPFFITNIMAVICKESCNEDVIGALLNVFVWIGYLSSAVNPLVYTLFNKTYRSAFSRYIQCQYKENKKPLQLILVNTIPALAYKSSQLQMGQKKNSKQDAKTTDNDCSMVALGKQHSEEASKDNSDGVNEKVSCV
Sequence of Gonadotropin-releasing hormone receptor (Homo sapiens) (P30968 whole entry, looked up): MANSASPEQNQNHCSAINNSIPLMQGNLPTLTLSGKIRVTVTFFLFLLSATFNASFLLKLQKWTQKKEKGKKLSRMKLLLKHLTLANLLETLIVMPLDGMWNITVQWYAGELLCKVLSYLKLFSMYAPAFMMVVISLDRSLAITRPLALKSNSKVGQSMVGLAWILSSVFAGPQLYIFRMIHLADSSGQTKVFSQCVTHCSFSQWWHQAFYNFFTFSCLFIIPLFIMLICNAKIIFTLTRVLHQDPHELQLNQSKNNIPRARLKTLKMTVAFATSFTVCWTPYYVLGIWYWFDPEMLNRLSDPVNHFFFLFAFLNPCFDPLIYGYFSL
Sequence of Beta-2 adrenergic receptor (Homo sapiens) (P07550 whole entry, looked up): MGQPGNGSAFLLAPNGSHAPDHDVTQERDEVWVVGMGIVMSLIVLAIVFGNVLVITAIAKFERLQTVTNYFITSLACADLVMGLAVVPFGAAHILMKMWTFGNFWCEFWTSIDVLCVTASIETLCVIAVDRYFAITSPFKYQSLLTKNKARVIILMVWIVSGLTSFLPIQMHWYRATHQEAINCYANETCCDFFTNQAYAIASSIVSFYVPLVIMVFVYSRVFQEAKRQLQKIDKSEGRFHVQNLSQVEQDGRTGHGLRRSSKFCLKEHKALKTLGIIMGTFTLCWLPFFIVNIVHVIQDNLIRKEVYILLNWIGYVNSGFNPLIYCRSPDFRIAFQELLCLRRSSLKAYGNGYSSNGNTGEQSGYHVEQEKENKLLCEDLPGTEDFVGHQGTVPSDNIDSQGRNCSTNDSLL
Sequence of Muscarinic acetylcholine receptor M1 (Homo sapiens) (P11229 whole entry, looked up): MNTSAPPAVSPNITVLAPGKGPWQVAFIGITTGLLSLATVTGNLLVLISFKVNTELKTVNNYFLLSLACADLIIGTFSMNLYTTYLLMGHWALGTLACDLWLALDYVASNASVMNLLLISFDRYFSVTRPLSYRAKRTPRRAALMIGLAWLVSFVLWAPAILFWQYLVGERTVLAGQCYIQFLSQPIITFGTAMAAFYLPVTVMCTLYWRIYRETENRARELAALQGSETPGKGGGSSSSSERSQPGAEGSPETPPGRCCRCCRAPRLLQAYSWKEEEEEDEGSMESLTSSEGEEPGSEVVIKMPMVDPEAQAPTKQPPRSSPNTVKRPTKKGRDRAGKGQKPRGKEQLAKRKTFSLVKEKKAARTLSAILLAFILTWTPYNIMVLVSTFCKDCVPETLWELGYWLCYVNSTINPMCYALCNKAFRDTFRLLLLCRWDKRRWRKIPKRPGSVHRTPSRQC
Sequence of KiSS-1 receptor (Homo sapiens) (Q969F8 whole entry, looked up): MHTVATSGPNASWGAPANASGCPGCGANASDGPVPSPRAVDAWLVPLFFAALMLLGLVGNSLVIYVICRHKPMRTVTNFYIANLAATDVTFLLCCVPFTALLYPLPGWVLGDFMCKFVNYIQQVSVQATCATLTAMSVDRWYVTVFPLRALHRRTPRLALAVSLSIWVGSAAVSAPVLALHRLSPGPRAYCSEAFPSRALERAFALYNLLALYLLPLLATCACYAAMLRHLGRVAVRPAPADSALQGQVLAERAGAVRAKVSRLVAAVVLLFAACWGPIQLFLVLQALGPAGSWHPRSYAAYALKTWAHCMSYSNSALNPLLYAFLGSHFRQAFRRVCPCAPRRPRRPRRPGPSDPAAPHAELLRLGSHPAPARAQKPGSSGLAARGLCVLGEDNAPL
Sequence of D(2) dopamine receptor (Homo sapiens) (P14416 whole entry, looked up): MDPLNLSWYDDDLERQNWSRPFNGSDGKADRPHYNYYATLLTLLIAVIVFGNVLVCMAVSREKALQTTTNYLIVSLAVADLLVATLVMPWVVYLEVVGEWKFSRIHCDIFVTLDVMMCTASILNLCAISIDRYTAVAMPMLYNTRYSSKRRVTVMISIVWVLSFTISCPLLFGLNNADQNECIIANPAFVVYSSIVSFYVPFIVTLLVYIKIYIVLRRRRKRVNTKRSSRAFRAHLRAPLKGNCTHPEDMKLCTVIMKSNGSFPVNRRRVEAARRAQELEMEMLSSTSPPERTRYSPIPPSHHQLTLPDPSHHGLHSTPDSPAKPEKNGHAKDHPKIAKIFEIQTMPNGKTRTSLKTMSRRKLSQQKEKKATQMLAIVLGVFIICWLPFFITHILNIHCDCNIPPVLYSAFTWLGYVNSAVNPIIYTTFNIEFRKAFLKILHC

| Structure (SMILES) | Potency [1] | Potency [2] | Potency [3] | Potency [4] | Potency [5] | Potency [6] | Potency [7] | Potency [8] | Potency [9] | Potency [10] | Potency [11] | Potency [12] | Potency [13] | Potency [14] | Potency [15] | Potency [16] | Potency [17] | Potency [18] | Potency [19] |
| --- | --- | --- | --- | --- | --- | --- | --- | --- | --- | --- | --- | --- | --- | --- | --- | --- | --- | --- | --- |
| COC(C)(C)CCCC(C)C/C=C/C(C)=C/C(=O)OC(C)C (centres undefined) | inactive | 47.8 µM (active) | inactive | inactive | inactive | inactive | inactive | inactive | inactive | inactive | 3.3 nM (active) and inactive | inactive | inactive | inactive | inactive | inactive | inactive | – | – |
| CCOP(=S)(OCC)Oc1cc(C)nc(C(C)C)n1 | inactive | inactive | inactive | inactive | inactive | inactive | inactive | inactive | inactive | inactive | inactive | – | inactive | inactive | inactive | inactive | inactive | inactive | inactive |
| Cl/C=C\C[N+]12CN3CN(CN(C3)C1)C2 | inactive | 68.6 µM (active) | inactive | inactive | inactive | inactive | inactive | – | inactive | inactive | inactive | – | inactive | inactive | inactive | inactive | inactive | inactive | inactive |
| O=P(Oc1ccccc1)(Oc1ccccc1)Oc1ccccc1 | inactive | 60.8 µM (active) and inactive | inactive | inactive | inactive | inactive | inactive | inactive | – | inactive | inactive | inactive | inactive | inactive | – | inactive | – | – | inactive |
| O=P(O)(Oc1ccccc1)Oc1ccccc1 | inactive | inactive | inactive | inactive | inactive | inactive | inactive | inactive | inactive | inactive | inactive | inactive | inactive | inactive | inactive | inactive | inactive | inactive | inactive |
| NC(=S)c1c(Cl)cccc1Cl | inactive | inactive | inactive | inactive | inactive | inactive | inactive | inactive | inactive | inactive | inactive | inactive | inactive | inactive | – | inactive | inactive | inactive | inactive |
| CNC(=O)Oc1ccccc1OC(C)C | inactive | inactive | inactive | inactive | inactive | inactive | inactive | inactive | inactive | inactive | inactive | – | inactive | inactive | inactive | inactive | inactive | inactive | inactive |
| CCOP(=S)(OCC)Oc1nc(Cl)c(Cl)cc1Cl | inactive | 27.4 µM (active) and 61.1 µM (active) | inactive | inactive | inactive | inactive | inactive | inactive | inactive | inactive | inactive | inactive | – | inactive | inactive | inactive | inactive | inactive | – |
| CC(=O)[O][Hg][c]1ccccc1 | 1.08 µM (active) and 2.17 µM (active) and 3.35 µM (active) | 864 nM (active) and 2.66 µM (active) | 34.4 µM (active) and 24.5 µM (active) | inactive | inactive | 4.04 µM (active) and 5.13 µM (active) | 3.6 µM (active) and 5.76 µM (active) and 11.2 µM (active) | 1.61 µM (active) and 4.08 µM (active) and 5 µM (active) | inactive | 21.7 µM (active) and 54.9 µM (active) and inactive | inactive | 43.6 µM (active) | – | – | 4.73 µM (active) | – | 6.06 µM (active) and 2.73 µM (active) and 5.96 µM (active) | – | – |
| Nc1ccc(-c2ccccc2)cc1 | inactive | 13.7 µM (active) | inactive | inactive | inactive | inactive | inactive | inactive | inactive | inactive | inactive | inactive | inactive | inactive | – | inactive | inactive | inactive | inactive |
| CCCCC(CC)CO[N+](=O)[O-] (centres undefined) | inactive | inactive | inactive | inactive | inactive | inactive | inactive | inactive | inactive | inactive | – | inactive | inactive | inactive | inactive | inactive | inactive | inactive | inactive |
| CCCCCBr | inactive | inactive | inactive | inactive | inactive | inactive | inactive | inactive | inactive | inactive | inactive | inactive | inactive | inactive | inactive | inactive | inactive | inactive | inactive |
| COP(=S)(OC)SCn1nnc2ccccc2c1=O | inactive | 53.4 µM (active) and 68.6 µM (active) | inactive | inactive | inactive | inactive | – | inactive | inactive | inactive | inactive | inactive | inactive | inactive | inactive | inactive | inactive | inactive | inactive |
| Nc1nc(=S)[nH][nH]1 | inactive | inactive | inactive | inactive | inactive | inactive | inactive | inactive | inactive | inactive | inactive | inactive | inactive | inactive | inactive | inactive | inactive | inactive | – |
